The values below come from PubChem BioAssay (Tox21).

Each structure is given as a SMILES string. Calls of active or inactive are those of the source. Calls follow the shape of the dose curve; as a rule, active = well fitted cell-killing curve with a large enough effect in the repeat runs; inconclusive = weak or mixed curves, or effect the other way; inactive = flat fitted curve, though single readings scatter.
% is scaled to controls: 0 for no effect and ±100 for the full control effect.

The nature of the experiment: qHTS assay to identify small molecule HDAC inhibitors - cell viability counter screen (AID 1259365). Also: nearly all actives have a fitted effect of over 50% in size. Particulars: HCT-116 viability, CellTiter-Glo ATP luminescence, 2 h; series mostly up to 92.4 µM; activity change, negative = cytotoxicity: at the top concentration. The source says:
U.S. Tox21 Program National Center for Advancing Translational Sciences [NCATS] NIH Chemical Genomics Center [NCGC] U.S. Environmental Protection Agency [EPA] National Institutes of Environmental Health Sciences [NIEHS] National Toxicology Program [NTP] U.S. Food and Drug Administration [FDA] Tox21 Assay Overview: Histone deacetylases (HDACs) are a group of epigenetic enzymes that regulate gene expression by histone deacetylation. HDACs are capable of introducing epigenetic modifications and such aberrations contribute to the onset and progression of several human diseases, thus making HDACs a popular therapeutic target. For identifying endogenous class I/II HDAC inhibitors a homogenous, luminogenic HDAC I/II cell based assay was used to measure the relative activity of class I and II HDACs from cells. Wild type HCT-116 cells were used to screen Tox21 compound libraries for identifying class I/II HDAC inhibitors.
Tox21 Assay Protocol Summary: HCT-116 cells were dispensed at 1,500 per well in 5uL of culture medium into white solid bottom 1536-well plates (Greiner Bio-One, Monroe, NC) using a Multidrop Combi (Thermo Scientific, Waltham, MA) dispenser. The assay plates were incubated at 37 C and 5% CO2 for an overnight, and then 23nL of compounds dissolved in DMSO and positive control were transferred using a Pintool station (Wako, San Diego, CA). The assay plates were incubated at 37C and 5% CO2 for 2hr. After compound treatment, 4uL of CellTiter-Glo reagent (Promega Corporation, Madison, WI) was added to each well of the assay plates using Flying Reagent Dispenser (FRD, Aurora Discovery, San Diego, CA) and incubated the assay plates at room temperature for 30min. The luminescence signal was quantified using a ViewLux plate reader (Perkin Elmer, Shelton, CT).
(In general: qHTS replaces the single test concentration by a dilution series.)
For `C[C@]12C=CC3=C4CCC(=O)C=C4CC[C@H]3[C@@H]1CC[C@@H]2O`, the Potency result is “inactive”.

`C[N+]1(CCF)[C@@H]2CC[C@H]1CC(OC(=O)C(O)(c1ccccc1)c1ccccc1)C2` (stereo not given in full): the “activity change, negative = cytotoxicity” value is -3.68% [at 42.5 µM] (inactive).

Consider `CN(C)N`, for which the “activity change, negative = cytotoxicity” value was 0.011% (inactive).

With `Nc1cc(Cl)cc(C(=O)O)c1Cl`, the Potency entry was “inactive”.

Regarding `O=C1CC[C@@]2(O)[C@H]3Cc4ccc(O)c5c4[C@@]2(CCN3CC2CC2)[C@H]1O5`, the “activity change, negative = cytotoxicity” value was -0.0598% [at 42.5 µM] (inactive).

As to `CCOP(=S)(S)OCC`, the “activity change, negative = cytotoxicity” value was 1.54% (inactive).

Consider `O=C(O)C(Cl)(Cl)Br`, for which the “activity change, negative = cytotoxicity” value was 5.63% (inactive).

`Cc1cnc(C2=NC(C)(C(C)C)C(=O)N2)c(C(=O)O)c1` (stereo not given): the “activity change, negative = cytotoxicity” value is -5.31% (inactive).

With `Cc1nc2ccccc2c(=O)n1-c1ccccc1Cl`, the “activity change, negative = cytotoxicity” value is -1.41% (inactive).

Consider `Oc1cccc(Cl)c1`, for which the “activity change, negative = cytotoxicity” value is 3.99% (inactive).

For the compound `CC(C)c1ccc(OP(=O)(Oc2ccc(C(C)C)cc2)Oc2ccc(C(C)C)cc2)cc1`, the Potency entry is “inactive”.

`CC(C)(C)OOC(C)(C)CCC(C)(C)OOC(C)(C)C`: the “activity change, negative = cytotoxicity” value is 4.28% (inactive).

As to `C=CCOCC1CO1` (stereo not given), the “activity change, negative = cytotoxicity” value was -0.289% (inactive).

As to `CCC[N+](CCC)(CCC)CCC`, the “activity change, negative = cytotoxicity” value is 4.38% (inactive).

Consider `CCCC[N+](CCCC)(CCCC)CCCC`, for which the “activity change, negative = cytotoxicity” value was -4.83% (inactive).

Turning to `CC(Cl)C(=O)O` (stereo not given), the “activity change, negative = cytotoxicity” value is 8.34% (inactive).

As to `O=C(Cc1ccccc1)OCCc1ccccc1`, the “activity change, negative = cytotoxicity” value was -6.67% (inactive).

`C#CC(O)(C=CCl)CC` (stereo not given): the “activity change, negative = cytotoxicity” value is -2.7% [at 42.5 µM] (inactive).

With `CN(C1CCCCC1)C1CCCCC1`, the “activity change, negative = cytotoxicity” value is 0.718% (inactive).

Regarding `CCCC[N+]1(C)[C@@H]2CC(OC(=O)[C@H](CO)c3ccccc3)C[C@H]1[C@@H]1O[C@@H]12` (stereo not given in full), the “activity change, negative = cytotoxicity” value is 3.48% [at 42.5 µM] (inactive).

For `CCCCCCCCCCCCN(C)C`, the “activity change, negative = cytotoxicity” value was -0.543% (inactive).

For `COC1=CC(=O)O[C@@H](/C=C/c2ccc3c(c2)OCO3)C1`, the “activity change, negative = cytotoxicity” value was -0.584% (inactive).

Consider `O=C=NC1CCCCC1`, for which the “activity change, negative = cytotoxicity” value was 6.92% (inactive).

As for `CC1(C)[C@H](C(=O)O[C@H](C#N)c2cccc(Oc3ccccc3)c2)[C@@H]1C=C(Br)Br`, the Potency entry was “inactive”.

Regarding `NP(N)(=O)NC(=O)c1ccc(F)cc1`, the “activity change, negative = cytotoxicity” value is -0.169% [at 42.5 µM] (inactive).

With `CC(C)(C)NCC(O)c1cc(Cl)c(N)c(C(F)(F)F)c1` (stereo not given), the “activity change, negative = cytotoxicity” value was 7.02% [at 42.5 µM] (inactive).

Turning to `O=C(O)CCCOc1ccc(Cl)cc1Cl`, the Potency entry is “inactive”.

As to `CCC1(CCC(C)C)C(=O)NC(=O)NC1=O`, the “activity change, negative = cytotoxicity” value was -1.76% (inactive).

As to `CCOC(=O)C1OC1(C)c1ccccc1` (stereo not given), the Potency entry is “inactive”.

Consider `CC(C)CCCCCCCOC(=O)c1ccccc1C(=O)OCCCCCCCC(C)C`, for which the “activity change, negative = cytotoxicity” value is 2.41% (inactive).

Take `CCCC[P+](CC)(CCCC)CCCC` (tested in a mixture with another compound): the “activity change, negative = cytotoxicity” value was -2.79% (inactive).

For `C[C@@H]1C[C@@H]([C@H](O)CC2CC(=O)NC(=O)C2)C(=O)[C@@H](C)C1`, the Potency result is “inactive”.

As to `CC(C)[C@@H](C(=O)O[C@@H](C#N)c1cccc(Oc2ccccc2)c1)c1ccc(Cl)cc1`, the Potency entry was “inactive”.

In the case of `CCCCC(CC)CO[N+](=O)[O-]` (stereo not given), the “activity change, negative = cytotoxicity” value is 0.019% (inactive).

With `CN(C)c1ccc(N=O)cc1`, the Potency entry was “inactive”.

With `NNCCO`, the “activity change, negative = cytotoxicity” value was 0.565% (inactive).

Turning to `OCCCl`, the “activity change, negative = cytotoxicity” value is 4.14% (inactive).

In the case of `O=C(Cc1ccccc1)c1ccccc1`, the “activity change, negative = cytotoxicity” value is -3.19% (inactive).

As for `O=C(O)c1cc(Cl)ccc1Cl`, the “activity change, negative = cytotoxicity” value is 5.05% (inactive).

In the case of `CCOC(=O)c1cn2nc(OP(=S)(OCC)OCC)cc2nc1C`, the “activity change, negative = cytotoxicity” value is -10.5% (inactive).
